Assay results as given in ChEMBL document CHEMBL3988442, “University of Dundee, Small-Polar-MMV Screening Library” (2021).
For some assays here: Potency and affinity values are given separately.

Columns and labels:
Parameters in all cases: scale not given: direction of the effect not stated beside the values
[1] = molecular target: Protein translocase subunit SecA (Escherichia coli (strain K12)) (UniProt P10408); assay: Assay to Identify E. coli SecA ATPase Inhibitors; format: functional; details: 30 µM
Sequence of Protein translocase subunit SecA (Escherichia coli (strain K12)) (P10408 whole entry): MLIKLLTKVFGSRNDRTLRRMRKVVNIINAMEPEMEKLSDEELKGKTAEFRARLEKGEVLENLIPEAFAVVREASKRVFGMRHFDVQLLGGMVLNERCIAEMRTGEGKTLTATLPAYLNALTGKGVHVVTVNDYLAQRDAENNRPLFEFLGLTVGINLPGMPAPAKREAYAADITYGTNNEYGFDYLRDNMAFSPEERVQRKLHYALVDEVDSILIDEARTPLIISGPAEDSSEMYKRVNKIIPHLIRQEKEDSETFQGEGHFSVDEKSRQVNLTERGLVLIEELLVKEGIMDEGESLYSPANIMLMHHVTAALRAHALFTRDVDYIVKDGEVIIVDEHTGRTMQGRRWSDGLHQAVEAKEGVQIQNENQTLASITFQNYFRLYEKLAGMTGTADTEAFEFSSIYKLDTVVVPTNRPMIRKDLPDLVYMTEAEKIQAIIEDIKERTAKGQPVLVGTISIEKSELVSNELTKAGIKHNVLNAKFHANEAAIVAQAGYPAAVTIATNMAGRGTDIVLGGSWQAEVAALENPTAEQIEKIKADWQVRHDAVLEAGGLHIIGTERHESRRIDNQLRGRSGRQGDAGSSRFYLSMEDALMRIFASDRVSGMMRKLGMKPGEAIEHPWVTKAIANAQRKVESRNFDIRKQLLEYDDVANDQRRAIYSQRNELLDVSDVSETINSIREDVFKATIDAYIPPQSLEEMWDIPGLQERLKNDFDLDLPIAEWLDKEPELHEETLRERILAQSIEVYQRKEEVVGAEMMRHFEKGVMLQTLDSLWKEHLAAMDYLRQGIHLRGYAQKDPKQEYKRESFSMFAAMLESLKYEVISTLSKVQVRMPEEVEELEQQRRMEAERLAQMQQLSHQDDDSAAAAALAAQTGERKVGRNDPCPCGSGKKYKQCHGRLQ

[2] = molecular target: T1, Ubiquitin-activating enzyme e1, putative (Leishmania donovani (strain BPK282A1)) (UniProt E9BSI1); assay: Leishmania donovani Ubiquitin Activating Enzyme (LdE1); format: functional; details: 30 µM
T1 sequence (whole entry): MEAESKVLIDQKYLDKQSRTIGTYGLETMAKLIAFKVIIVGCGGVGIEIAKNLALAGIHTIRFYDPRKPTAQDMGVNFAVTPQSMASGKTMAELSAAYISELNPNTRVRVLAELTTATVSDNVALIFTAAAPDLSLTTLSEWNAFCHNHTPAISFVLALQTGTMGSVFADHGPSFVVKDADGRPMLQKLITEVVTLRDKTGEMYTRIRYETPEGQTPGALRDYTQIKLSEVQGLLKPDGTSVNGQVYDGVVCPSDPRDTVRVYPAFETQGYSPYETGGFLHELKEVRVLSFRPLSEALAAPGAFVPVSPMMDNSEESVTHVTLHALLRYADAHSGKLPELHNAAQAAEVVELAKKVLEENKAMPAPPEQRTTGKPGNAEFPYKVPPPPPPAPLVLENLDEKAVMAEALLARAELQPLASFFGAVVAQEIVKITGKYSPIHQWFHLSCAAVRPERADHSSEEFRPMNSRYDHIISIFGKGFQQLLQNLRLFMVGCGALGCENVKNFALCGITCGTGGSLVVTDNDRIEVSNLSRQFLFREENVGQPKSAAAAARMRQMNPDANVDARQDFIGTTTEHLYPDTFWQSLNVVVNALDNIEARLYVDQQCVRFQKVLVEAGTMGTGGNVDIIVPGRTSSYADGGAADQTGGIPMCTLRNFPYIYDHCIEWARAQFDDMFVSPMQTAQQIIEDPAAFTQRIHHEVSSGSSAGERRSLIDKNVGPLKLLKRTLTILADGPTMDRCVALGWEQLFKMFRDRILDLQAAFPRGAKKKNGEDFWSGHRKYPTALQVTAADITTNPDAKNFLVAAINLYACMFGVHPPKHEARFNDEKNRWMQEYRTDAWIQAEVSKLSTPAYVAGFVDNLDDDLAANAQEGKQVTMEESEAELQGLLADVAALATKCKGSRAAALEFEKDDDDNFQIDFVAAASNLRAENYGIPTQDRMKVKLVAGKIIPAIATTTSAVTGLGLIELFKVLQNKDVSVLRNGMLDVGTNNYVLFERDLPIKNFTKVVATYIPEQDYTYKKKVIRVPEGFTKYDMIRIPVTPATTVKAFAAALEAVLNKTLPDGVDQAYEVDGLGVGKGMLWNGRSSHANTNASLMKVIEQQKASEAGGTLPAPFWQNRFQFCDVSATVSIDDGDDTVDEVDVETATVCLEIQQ

[3] = molecular target: AMP-activated protein kinase, AMPK (Homo sapiens) (UniProt P54646+O43741+P54619+Q9UGJ0+Q9Y478+Q13131+Q9UGI9); assay: AMP-dependent Kinase enzyme assay. An in vitro enzyme assay that detects ADP turnover that is directly proportional to AMPK activity. This uses naive AMPK that is activated during the assay with MK-8722; format: functional; details: 30 µM
[4] = molecular target: Sialic acid-binding Ig-like lectin 9 (Homo sapiens) (UniProt Q9Y336); assay: Hs-Siglec9 ALPHAscreen SOP 20170721; details: 10 µM
Sequence of Sialic acid-binding Ig-like lectin 9 (Homo sapiens) (Q9Y336 whole entry): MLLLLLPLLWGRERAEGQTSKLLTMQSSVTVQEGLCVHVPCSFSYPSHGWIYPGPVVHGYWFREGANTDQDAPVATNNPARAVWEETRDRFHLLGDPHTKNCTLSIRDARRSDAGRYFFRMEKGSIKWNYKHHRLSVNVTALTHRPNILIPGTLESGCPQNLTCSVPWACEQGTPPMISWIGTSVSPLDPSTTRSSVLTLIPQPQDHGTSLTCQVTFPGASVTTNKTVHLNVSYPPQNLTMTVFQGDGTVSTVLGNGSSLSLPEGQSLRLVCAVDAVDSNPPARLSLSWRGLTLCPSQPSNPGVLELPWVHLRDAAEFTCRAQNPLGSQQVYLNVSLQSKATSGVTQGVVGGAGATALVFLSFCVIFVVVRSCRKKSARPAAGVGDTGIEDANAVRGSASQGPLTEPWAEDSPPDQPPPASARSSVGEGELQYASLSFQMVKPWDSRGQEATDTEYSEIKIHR

Trypanosoma cruzi = assay: Trypanosoma cruzi phosphomannomutase and mannose-1-phosphate guanylyltransferase assay; format: functional; details: 10 µM
[5] = molecular target: T2, Arginase-2, mitochondrial (Homo sapiens) (UniProt P78540); assay: in vitro enzyme assay to detect the production of urea directly proportional to the activity of Arginase II; format: functional; details: 33.3 µM; note: in the data most compounds retested in dose-response had high values
T2 sequence (whole entry): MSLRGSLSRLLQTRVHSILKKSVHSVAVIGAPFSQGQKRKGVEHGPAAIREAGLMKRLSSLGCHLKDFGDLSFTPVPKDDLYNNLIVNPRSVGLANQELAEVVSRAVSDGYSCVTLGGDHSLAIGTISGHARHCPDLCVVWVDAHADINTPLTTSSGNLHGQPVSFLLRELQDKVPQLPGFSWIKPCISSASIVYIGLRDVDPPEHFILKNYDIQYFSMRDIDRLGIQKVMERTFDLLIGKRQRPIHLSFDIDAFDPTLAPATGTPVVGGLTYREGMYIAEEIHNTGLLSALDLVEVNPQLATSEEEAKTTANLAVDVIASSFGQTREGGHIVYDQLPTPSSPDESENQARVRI

[6] = molecular target: T3, Proteasome subunit beta (Trypanosoma cruzi) (UniProt O96673); assay: Trypanosoma cruzi proteasome chymotrypsin-like activity (TcProtChymo) assay.; note: in the data most compounds retested in dose-response had high values; format: functional; details: 9.37 µM
T3 sequence (whole entry): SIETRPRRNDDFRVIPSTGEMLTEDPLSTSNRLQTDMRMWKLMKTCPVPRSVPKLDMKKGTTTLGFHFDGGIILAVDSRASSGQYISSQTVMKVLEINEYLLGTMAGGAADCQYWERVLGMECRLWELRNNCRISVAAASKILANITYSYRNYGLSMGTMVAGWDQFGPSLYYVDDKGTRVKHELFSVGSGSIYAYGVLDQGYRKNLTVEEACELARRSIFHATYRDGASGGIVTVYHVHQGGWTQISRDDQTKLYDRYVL

Homo sapiens = organism: Homo sapiens; assay: To identify inhibition of the IFN signalling (Jak-Stat) pathway via expression of an eGFP reporter gene under the control of an IFN-stimulated response element (ISRE) containing MxA promoter.; format: functional; details: 30 µM
[7] = molecular target: T4, Tyrosyl-tRNA synthetase, putative (Trypanosoma cruzi (strain CL Brener)) (UniProt Q4DSP6); assay: Trypanosoma cruzi tyrosyl tRNA synthetase (TcYRS) _High Tyrosine SOP; format: functional; details: 30 µM; note: in the data most compounds retested in dose-response had high values
T4 sequence (whole entry): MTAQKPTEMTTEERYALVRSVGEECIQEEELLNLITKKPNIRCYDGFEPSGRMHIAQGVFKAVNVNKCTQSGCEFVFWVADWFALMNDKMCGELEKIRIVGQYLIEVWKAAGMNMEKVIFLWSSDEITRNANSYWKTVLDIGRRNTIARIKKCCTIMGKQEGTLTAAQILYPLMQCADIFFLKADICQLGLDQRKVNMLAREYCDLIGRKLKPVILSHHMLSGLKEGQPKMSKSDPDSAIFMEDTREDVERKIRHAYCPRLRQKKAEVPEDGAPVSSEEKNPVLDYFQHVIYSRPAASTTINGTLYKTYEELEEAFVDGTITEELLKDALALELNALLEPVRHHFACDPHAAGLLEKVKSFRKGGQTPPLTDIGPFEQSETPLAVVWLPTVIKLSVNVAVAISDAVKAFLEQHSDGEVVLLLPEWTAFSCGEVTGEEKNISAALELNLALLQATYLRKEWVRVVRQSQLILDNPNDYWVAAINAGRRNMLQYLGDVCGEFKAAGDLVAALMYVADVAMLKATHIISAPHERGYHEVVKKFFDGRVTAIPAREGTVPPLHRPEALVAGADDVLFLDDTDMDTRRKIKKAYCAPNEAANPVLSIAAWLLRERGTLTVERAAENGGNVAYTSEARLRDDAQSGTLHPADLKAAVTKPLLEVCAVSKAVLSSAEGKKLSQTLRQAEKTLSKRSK

[8] = molecular target: T4, Tyrosyl-tRNA synthetase, putative (Trypanosoma cruzi (strain CL Brener)); assay: Trypanosoma cruzi tyrosyl tRNA synthetase (TcYRS) SOP; format: functional; details: 30 µM
[9] = molecular target: Chromo domain-containing protein 1 (Saccharomyces cerevisiae (strain ATCC 204508 / S288c) (Baker's yeast)) (UniProt P32657); assay: ScCHD-1 Enzyme Inhibition Assay; format: functional; details: 30 µM; note: in the data most compounds retested in dose-response had high values
Sequence of Chromo domain-containing protein 1 (Saccharomyces cerevisiae (strain ATCC 204508 / S288c) (Baker's yeast)) (P32657 whole entry, the tested form may be a part): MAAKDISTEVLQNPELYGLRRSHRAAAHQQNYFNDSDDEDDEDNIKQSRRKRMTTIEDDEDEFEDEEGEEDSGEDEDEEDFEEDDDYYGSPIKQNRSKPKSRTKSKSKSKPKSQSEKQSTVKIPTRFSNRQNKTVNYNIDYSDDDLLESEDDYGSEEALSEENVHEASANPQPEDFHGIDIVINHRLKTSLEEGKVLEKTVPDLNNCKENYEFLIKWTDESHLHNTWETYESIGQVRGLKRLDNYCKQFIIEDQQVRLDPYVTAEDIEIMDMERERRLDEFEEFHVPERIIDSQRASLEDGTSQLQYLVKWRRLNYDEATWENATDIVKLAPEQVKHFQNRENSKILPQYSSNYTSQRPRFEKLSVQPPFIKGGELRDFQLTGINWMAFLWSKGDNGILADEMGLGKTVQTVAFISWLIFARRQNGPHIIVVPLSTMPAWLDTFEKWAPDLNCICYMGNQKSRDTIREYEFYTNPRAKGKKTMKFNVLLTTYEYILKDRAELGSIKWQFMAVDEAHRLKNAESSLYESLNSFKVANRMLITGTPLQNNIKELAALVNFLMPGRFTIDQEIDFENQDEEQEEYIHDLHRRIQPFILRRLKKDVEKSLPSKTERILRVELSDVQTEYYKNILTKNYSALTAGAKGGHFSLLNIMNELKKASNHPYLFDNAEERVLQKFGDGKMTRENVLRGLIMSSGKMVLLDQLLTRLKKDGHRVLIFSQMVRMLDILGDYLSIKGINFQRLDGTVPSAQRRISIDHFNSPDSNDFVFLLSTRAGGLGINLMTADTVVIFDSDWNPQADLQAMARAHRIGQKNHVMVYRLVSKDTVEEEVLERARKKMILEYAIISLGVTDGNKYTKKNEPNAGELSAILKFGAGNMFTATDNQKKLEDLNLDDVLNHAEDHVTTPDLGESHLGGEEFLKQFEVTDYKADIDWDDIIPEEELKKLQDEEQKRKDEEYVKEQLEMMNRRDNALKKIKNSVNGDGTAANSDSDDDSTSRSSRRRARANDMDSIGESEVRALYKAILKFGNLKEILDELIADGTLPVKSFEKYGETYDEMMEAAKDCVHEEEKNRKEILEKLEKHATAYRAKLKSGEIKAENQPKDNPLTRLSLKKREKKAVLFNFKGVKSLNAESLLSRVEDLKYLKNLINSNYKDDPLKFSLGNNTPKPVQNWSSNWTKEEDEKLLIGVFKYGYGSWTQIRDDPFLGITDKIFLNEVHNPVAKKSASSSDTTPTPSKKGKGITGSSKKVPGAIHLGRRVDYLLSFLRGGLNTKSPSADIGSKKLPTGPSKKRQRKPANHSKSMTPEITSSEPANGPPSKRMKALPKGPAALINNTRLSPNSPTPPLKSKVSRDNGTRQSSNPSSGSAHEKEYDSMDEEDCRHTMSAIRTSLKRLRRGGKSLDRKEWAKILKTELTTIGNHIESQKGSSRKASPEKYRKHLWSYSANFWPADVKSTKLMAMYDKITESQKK

Row | Structure (SMILES) | Percent Effect [1] | Percent Effect [2] | Percent Effect [3] | Percent Effect [4] | Percent Effect (Trypanosoma cruzi) | Percent Effect [5] | Percent Effect [6] | Percent Effect (Homo sapiens) | Percent Effect [7] | Percent Effect [8] | Percent Effect [9]
1 | CCc1ncc2c(n1)CN(Cc1nc(-c3ccsc3)oc1C)CC2 | -6.04% | -18.4% | -33% | 12.2% | -1.77% | -0.719% | 9.73% | -1.35% | 19.2% | 16.1% | 2.49%
2 | CCc1cnc(CN(C)C2CCN(CCS(C)(=O)=O)C2)o1 (configuration not stated) | -1.6% | -1.39% | -3.86% | -4.8% | -5.54% | 2.21% | 3.51% | -7.25% | 0% | 2.56% | 0.436%
3 | Cc1cnn(CCC(=O)N2CCC(Nc3cccnn3)CC2)c1 | -6.66% | 5.41% | 1.21% | 3.62% | -5% | -2% | -3.6% | 16.4% | 0.493% | -8.64% | 2.32%
4 | Cc1ccc(OCC(=O)NCC(C)C)nc1 | -6.24% | 13.7% | -6.5% | 6.61% | 6.94% | 1.2% | 4.37% | 1.54% | 8.33% | 11.1% | -8.95%
5 | CCn1cnnc1CNC(=O)NC(C)c1cccs1 (configuration not stated) | -1.87% | 23.4% | -0.473% | 11.3% | 1.5% | -5.69% | 3.38% | 10.1% | 4.85% | 21.9% | -8.5%
6 | O=C(Cc1cccs1)NC1CCN(c2cccc(F)c2)CC1 | -3.15% | 16.4% | 6.31% | 18.6% | 2.74% | 7.27% | 9.05% | -1.55% | 5.38% | 15% | 1.6%
7 | CN(Cc1ccsc1)C(=O)c1cc2c([nH]c1=O)CCCC2=O | -3.09% | 13.5% | -2.3% | 9.82% | -2.32% | -0.185% | 16.5% | 3% | 4.95% | 18.3% | -6.06%
8 | CC(NC(=O)Nc1cc(F)ccc1N1CCCCC1)c1nncn1C (configuration not stated) | -4.95% | 5.41% | -5.33% | -3.53% | -3.49% | 2.81% | -3.78% | 1.69% | 1.48% | 1.24% | -2.66%
9 | O=C(c1ccc2c(c1)COC2)N1CCN(CC2CC2)CC1 | -2.51% | 5.06% | -1.47% | 8.43% | -0.283% | -1.52% | -2.21% | 0.542% | 4.43% | -1.27% | 1.49%
10 | CNC(=O)C(C)(C)NC(=O)c1cc(OCC2CCC2)cc(C(=O)OC)c1 | -0.888% | 11% | 28.1% | -1.12% | 2.35% | 15.9% | 12.6% | 31.3% | 6.45% | 15% | -3.04%
11 | CC(=O)N(Cc1ncc(C(C)C)o1)C1CCN(CCn2cccn2)C1 (configuration not stated) | 0.67% | 10.8% | -13.2% | 0.985% | 2.69% | 0.924% | 18.9% | -1.48% | 14.8% | 1.22% | -4.25%
12 | CN(Cc1ccc(F)cc1)C(=O)CN1CCOC(Cn2cncn2)C1 (configuration not stated) | 0.893% | 17.7% | -2.68% | -5.85% | -7.65% | -1.52% | 17.6% | 36% | 1.48% | 3.8% | -4.1%
13 | COCC(=O)N1CCC[C@]2(C(=O)N(C)C)CN(c3ccccn3)C[C@@H]2C1 | -2.73% | 5.33% | -3.72% | 0.562% | 5.02% | -50.4% | 16.2% | -8.04% | 6.25% | 5% | -8.42%
14 | COCCOc1ccc(NC(=O)C2CC(=O)N(C)C2)cn1 (configuration not stated) | 0.0993% | 12.7% | -16.4% | -3.76% | -5.95% | 6.46% | 1.06% | 23.3% | 1.48% | 11.4% | -5.38%
15 | CCCC(=O)Nc1sc(C(=O)OCC)c(C)c1C#N | 0.0516% | 7.79% | 24.2% | -8.77% | -5.42% | 8.39% | 10.4% | -0.547% | 1.06% | 16.7% | -3.68%
16 | CC(C)c1n[nH]c(C2CN(C(=O)c3cccc4cn[nH]c34)CCO2)n1 (configuration not stated) | -1.73% | 7.89% | 4.13% | 11.6% | 2.33% | 1.8% | 4.32% | 4.21% | 2.46% | 6.17% | -0.736%
17 | O=C(Nc1ccnc(OC2CCOC2)c1)c1cc(F)ccc1F (configuration not stated) | -5.45% | -1.39% | 2.94% | 5.39% | -1.65% | -2.65% | 11.6% | 2.19% | -5.26% | -10.3% | 9.81%
18 | CCc1cnc(CN(C)C2CCN(CCc3ccccn3)C2)o1 (configuration not stated) | 3.36% | 9.72% | -16% | 1.45% | -3.21% | 3.97% | 25.6% | 0.763% | 10.5% | 5.13% | 107%
19 | COCc1ccccc1C(=O)N1CCCC(n2nc(C)cc2C)C1 (configuration not stated) | -3.82% | 5.06% | -3.09% | 3.7% | 4.06% | -6.08% | 4.67% | -9.14% | 4.43% | 3.8% | -4.28%
20 | CCc1nc(C)c(C(=O)NCCNc2ncccn2)s1 | -4.61% | 15.8% | -1.87% | -4.05% | -2.52% | 0% | 2.28% | -2.51% | 9.36% | 16.1% | -3.7%
21 | O=C(Cn1cc(C(=O)O)ccc1=O)Nc1ccc(Cl)cc1F | -1.04% | 20% | -5.95% | 0.752% | 1.38% | -4.75% | 10.7% | 9.59% | 7.41% | 10.3% | -12%
22 | Cc1cc(C)n(C2CCCN(C(=O)c3cnc4onc(C)c4c3)C2)n1 (configuration not stated) | -2.86% | 5.2% | 2.66% | 12.3% | -1.08% | 4.84% | 4.77% | 38.1% | 1.91% | 9.41% | -15.5%
